The whole screen tested about 300,000 compounds, of which about 5,400 (1.8%) were called active. Roughly 28% stayed inconclusive and do not appear here. Calls follow the shape of the full dose curve; tested in HEK293 cells. The entries come from a sample that favours actives as a whole. Where a call stands in place of a potency, no number is given.
Test: qHTS for inhibitors of binding or entry into cells for Marburg Virus
Details: Marburg virus pseudotyped entry inhibition, cell reporter; series mostly up to 37.8 µM
Potency is read from the fitted curve at half-maximal effect.

SMILES | Potency
Cc1nnc(SCC(=O)NCc2ccccc2)s1 | inactive
COc1ccccc1CNC(=O)c1ccc(N(C)S(=O)(=O)c2ccc(C)cc2)cc1 | inactive
COc1cccc(CNC(=O)c2ccc3c(Cl)c4c(nc3c2)CCCC4)c1 | inactive
CCOc1cc(CNn2c(C)nnc2SCC(=O)NC(C)(C)C)ccc1OCC(=O)NC(C)(C)C | inactive
CC(CN1CCCCC1)c1ccccc1 (centres undefined) | inactive
O=C(O)C[C@H](C(=O)OC[C@H]1CCCO1)N1CCOCC1 | inactive
CCCCCN(C(=O)CCC(=O)OCC(=O)NC1CCC(C)CC1)c1c(N)n(CCCC)c(=O)[nH]c1=O (centres undefined) | inactive
OCCNc1nc2ccccc2n1-c1ncnc2sc3c(c12)CCC3 | 11.2 µM (active)
CN(C)CCCNC(=O)/C=C/c1ccc(OCc2c(F)cccc2Cl)cc1 | 3.98 µM (active)
COc1cc2c(cc1OC)CN(C(C)C(=O)Nc1cccc(S(=O)(=O)N3CCOCC3)c1)CC2 (centres undefined) | inactive
COCCNc1nc(N)c([N+](=O)[O-])c(N2CCCCCC2)n1 | inactive
c1ccc2c(c1)C(=NC1CCCCC1)NC2=NC1CCCCC1 | 5.8 µM (active)
COc1ccc(CCNC(=O)c2ccccc2OCc2ccccc2)cc1 | inactive
CC1CC(C)CN(CC(=O)Nc2ccc(S(N)(=O)=O)cc2)C1 (centres undefined) | inactive
Cc1cc(NC(=O)CSc2ncc(C(F)(F)F)cc2Cl)no1 | inactive
CN(Cc1ccccc1)C(=O)C1CCCN(c2ncnc3c2nc2n3CCCCC2)C1 (centres undefined) | inactive
Cc1ccc2cc(CN(c3ccc(C)c(C)c3)S(C)(=O)=O)c(=O)[nH]c2c1 | 10 µM (active)
COC(=O)CC=C[C@@H](C)[C@H](NC(=O)OCC(Cl)(Cl)Cl)c1ccc2ccccc2c1 | inactive
O=C(Nc1cccc(S(=O)(=O)N2CCOCC2)c1)C12CC3CC(CC(C3)C1)C2 | inactive
Cc1nn(Cc2ccccc2)c(C)c1NS(=O)(=O)c1ccccc1 | inactive
C=CCn1c(COc2cccc3cccnc23)nnc1SCC(=O)OC | inactive
O=C(c1cccnc1)N(Cc1ccccc1)C(=O)c1cccnc1 | inactive

SMILES | Potency
Cc1cccc(NC(=O)c2cccnc2Cl)n1 | inactive
Cc1ccc(-c2nn(-c3ccccc3)cc2/C=N/NC(=O)c2ccc3c(c2)OCO3)cc1 | inactive
COc1ccc(/C=C/c2noc(-c3ccccc3OC(C)=O)n2)cc1 | 11.2 µM (active)
Cn1c(Cl)cnc1[C@H]1CC(=O)c2cc(Cl)ccc2O1 | 10 µM (active)
Cc1cc(NC(=O)CCN2CCN(Cc3ccccc3)CC2)ccc1Br | inactive
CCCOc1ccccc1C1CC(=O)Nc2cc3c(cc21)OCO3 (centres undefined) | 6.31 µM (active)
COc1cccc(-c2nc3cc(C)ccc3o2)c1 | 6.31 µM (active)
CC(C)Cn1cnc2c1c(=O)n(CC(=O)NN)c(=O)n2Cc1ccccc1 | inactive
CCOc1ccc(C2C(C(=O)O)c3ccccc3C(=O)N2CCN2CCOCC2)cc1 (centres undefined) | inactive
CCCCc1nc2cc(C(=O)N3CCCCC3CCO)ccc2o1 (centres undefined) | inactive
CCC(C(=O)OCCN(CC)CC)c1ccccc1 (centres undefined) | inactive
CC(C)OC(=O)c1ccc(NCc2cc(O)ccc2O)cc1Cl | 2.24 µM (active)
CCCC(C(=O)OCCN(CC)CC)(c1ccccc1)c1ccccc1 | 10 µM (active)
CCNc1nc(NCC)nc(N/N=C/c2ccc(O)c(OC)c2)n1 | inactive
CC(C)CCNC(=O)c1ccc2c(Cl)c3c(nc2c1)CCC3 | 10 µM (active)
CC1(C)Cc2c(cnn2-c2cccc(F)c2)C(NC(=O)c2cc[n+]([O-])cc2)C1 (centres undefined) | inactive
Cc1ccc(NC(=O)CCN2CCc3ccccc3C2)cc1 | inactive
COC1=CC(=O)OC(C)(c2ccccc2)C1 (centres undefined) | inactive
COc1cc(C)ccc1OCC(=O)OCC(=O)c1ccc[nH]1 | inactive
COc1ccc(CCNC(=O)C(Sc2ccccn2)c2ccccc2)cc1OC (centres undefined) | inactive
COc1ccc(-c2[nH]ncc2CN(C)Cc2cccnc2)c(F)c1 | inactive
C/C(CC(=O)Nc1ccc(C)cc1C)=N\NC(=O)C(C)C | inactive

SMILES | Potency
COCCN1C(=O)N(c2ccc(Cl)cc2)C(=O)C1CC(=O)Nc1cc(OC)cc(OC)c1 (centres undefined) | inactive
Cc1cc(NC(=O)c2cc3ccccc3o2)no1 | inactive
COC(=O)C/C=C/[C@@H](C)[C@@H](/C=N/OC[C@@H](O)[C@H]1O[C@@H]2OC(C)(C)O[C@@H]2[C@H]1O)OC | inactive
Cc1nc2ccc(N)nc2nc1C | inactive
CC1CCCCC12NC(=O)N(CC(=O)OCc1c(F)cccc1Cl)C2=O (centres undefined) | inactive
O=C(N/N=C/c1ccoc1)c1ccc(Cl)cc1Cl | inactive
CC(NC(=O)COC(=O)c1ccc2ccccc2n1)c1ccccc1 (centres undefined) | inactive
COc1ccc(S(=O)(=O)Nc2ccc(S(=O)(=O)N3CCCCC3)cc2)cc1OC | inactive
COc1ccccc1CNC(=O)[C@@H]1CCCN1C(=O)[C@@H]1Cc2ccccc2CN1C(=O)OC(C)(C)C | inactive
COc1ccc(CCNc2nc(C)cc(C)n2)cc1OC | inactive
COc1ccc(OC)c(NC(=O)c2sc3nc(C)cc(C)c3c2N)c1 | inactive
CCOC(=O)c1cn(CC(=O)Nc2ccc(C(C)C)cc2)nn1 | inactive
COc1cccc2c1C(=O)c1c(O)c3c(c(O)c1C2=O)CC(O)(C(C)=NNC(=O)c1ccc(Cl)c(Cl)c1)CC3OC1CC(N)C(O)C(C)O1 (centres undefined) | 0.447 µM (active)
CCOC(=O)CSC1=c2ccccc2=NC1c1cccs1 (centres undefined) | inactive
O=C(Nc1ccc(S(=O)(=O)N2CCOCC2)cc1)C1CCN(S(=O)(=O)c2ccc(Cl)cc2)CC1 | inactive
O=c1nc(NO)ccn1C1CCCO1 (centres undefined) | inactive
O=C(COC(=O)c1ccc(Oc2ccccc2)cc1)Nc1nnc(-c2ccccc2)o1 | inactive
CCOC(=O)C1CCN(S(=O)(=O)c2ccc3c(c2)N(C(C)=O)CCO3)CC1 | inactive
COc1ccc(N(CC(=O)NCc2ccc(F)cc2)C(=O)CCC(=O)Nc2nccs2)cc1 | inactive
COc1ccc(C(C(=O)NCC2CCCO2)N(C(=O)Cn2nnc3ccccc32)c2ccc(NC(C)=O)cc2)cc1OC (centres undefined) | inactive

— PubChem BioAssay AID540276 (National Center for Advancing Translational Sciences (NCATS), 2011)
